EBV gp42 inh: EBV gp42 inhibition | inhibition, % (tested at 21.74 µM) | 220,000 tested, 0.42% active | Q1HVG2 | Fluorescence polarization binding assay, mP read-out; in the data active means inhibition above about 50%
Target sequence (Q1HVG2 whole entry, looked up): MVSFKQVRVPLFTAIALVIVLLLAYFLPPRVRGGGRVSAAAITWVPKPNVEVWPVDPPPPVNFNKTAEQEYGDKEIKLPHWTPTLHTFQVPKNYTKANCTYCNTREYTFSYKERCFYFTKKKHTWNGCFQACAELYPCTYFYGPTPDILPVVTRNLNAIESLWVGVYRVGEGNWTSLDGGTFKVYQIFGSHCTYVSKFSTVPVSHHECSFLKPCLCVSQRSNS
TNF death inh: blocks TNF-alpha induced death of Jurkat FADD-/- cells | Jurkat FADD-/- TNF necroptosis rescue, ATP luminescence, 24 h; 0 = TNF only, 100 = no-TNF cells | activation (protection from cell death), % at 10 µM | 220,000 tested, 0.068% active | AID 463075;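 active means activation, meaning protection from cell death, of at least 50% relative to plate controls; inactive means activation below 50%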;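 further: necroptosis triggered by 40 ng/mL TNF-alpha added together with compound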
L929 necroptosis: blocks zVAD induced death of L929 cells; L929 zVAD necroptosis rescue, ATP luminescence, 24 h; with zVAD 60 µM; viability rescue, % at 10 µM; 220,000 tested, 0.38% active; AID 1377;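 active means activation, scaled between plate controls, above about 75%, limit read from the data; inactive means activation under that limit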
eIF4E-4G inh: blocks eIF4E binding to eIF4G. inhibition, % at 21.7 µM. TR-FRET eIF4E-eIF4GI(517-606) binding, 2 h. 220,000 tested, 0.37% active. AID 782. P63073+Q04637;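 active means inhibition above about 30%, limit read from the data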
zVAD death conf: confirmed blocker of zVAD induced death in L929 cells | 760 tested, 16% active | L929 zVAD-induced necroptosis rescue, ATP luminescence, 24 h | shares compounds with L929 necroptosis | activation (protection from necroptosis), % at 10 µM;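 active means mean protection from necroptosis of at least 50% over duplicate tests; inactive means mean protection below 50%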
Hits are given with their value; [ ] = dose if it differs, or a comment. A selection: hits, their analogues and other compounds. The true share with any hit is near 1.2%.

Cc1ccccc1NC(=O)CSc1ccsc1[N+](=O)[O-] was read as EBV gp42 inh 70, TNF death inh inactive, L929 necroptosis inactive and eIF4E-4G inh inactive.
Screening Nc1cc(C(=O)OCC(=O)NC(c2ccccc2)c2ccccc2)ccc1Cl returned EBV gp42 inh inactive, TNF death inh inactive, L929 necroptosis 85, eIF4E-4G inh inactive and zVAD death conf inactive.
`Cc1ccc(-c2nc(Nc3ccccc3)n[nH]2)cc1` gave EBV gp42 inh inactive, TNF death inh inactive, L929 necroptosis 77.0, eIF4E-4G inh inactive and zVAD death conf 77.1.
Screening COc1cc(C(C#N)N2CCC(c3ccccc3)=N2)ccc1O (stereo unspecified) returned EBV gp42 inh inactive, TNF death inh inactive, L929 necroptosis inactive and eIF4E-4G inh inactive.
Cc1ccc(NC(=O)c2ccc(N3CCOCC3)c([N+](=O)[O-])c2)cc1S(=O)(=O)N1CCOCC1 was read as EBV gp42 inh inactive, TNF death inh inactive, L929 necroptosis 76.8, eIF4E-4G inh inactive and zVAD death conf inactive.
`O=C(COc1ccccc1F)Nc1nnc(-c2ccncc2)s1` gave EBV gp42 inh inactive, TNF death inh inactive, L929 necroptosis inactive and eIF4E-4G inh inactive.
For CC(NCc1cc(Br)ccc1OCC(=O)NCc1ccccc1)c1ccccc1 (stereo unspecified) the results were EBV gp42 inh inactive, TNF death inh inactive, L929 necroptosis inactive and eIF4E-4G inh inactive.
COc1cc2c(cc1NC(=O)CN1C(=O)NC3(CCc4ccccc43)C1=O)oc1ccccc12 (stereo unspecified) was read as EBV gp42 inh 62, TNF death inh inactive, L929 necroptosis inactive and eIF4E-4G inh inactive.
`CN1CCN(C2=C(Cl)C(=O)N(C3CCCCC3)C2=O)CC1` gave EBV gp42 inh inactive, TNF death inh inactive, L929 necroptosis inactive and eIF4E-4G inh inactive.
`CCCn1c(O)c(C=Nc2ccccc2)sc1=S` gave EBV gp42 inh inactive, TNF death inh inactive, L929 necroptosis inactive and eIF4E-4G inh inactive.
CC(C)c1ccccc1NC(=S)NCc1ccncc1 was read as EBV gp42 inh inactive, TNF death inh inactive, L929 necroptosis inactive and eIF4E-4G inh inactive.
Screening COC(=O)c1ccc(-c2ccc(/C=N/N3C(=O)C4C5C=CC(CC5)C4C3=O)o2)cc1 (stereo unspecified) returned EBV gp42 inh inactive, TNF death inh inactive, L929 necroptosis 83, eIF4E-4G inh inactive and zVAD death conf inactive.
`CCCNC(=O)c1ccc2c(c1)ncn2-c1cc(C)cc(C)c1` gave EBV gp42 inh inactive, TNF death inh inactive, L929 necroptosis 76, eIF4E-4G inh inactive and zVAD death conf inactive.
O=c1c2ccccc2sn1-c1ccc(S(=O)(=O)N2CCCCC2)cc1 was read as TNF death inh inactive and L929 necroptosis inactive.
For N#CC(=NCc1cccnc1)C1=C(O)c2ccccc2C1=O the results were EBV gp42 inh inactive, TNF death inh inactive, L929 necroptosis inactive and eIF4E-4G inh inactive.
Screening CCCN1CCCc2cc(CN)ccc21 returned EBV gp42 inh 79, TNF death inh inactive, L929 necroptosis inactive and eIF4E-4G inh inactive.
`Cc1ccc(C(=O)/C=C/c2cn(CC(O)CN3CCOCC3)c3ccccc23)cc1` (stereo unspecified) gave EBV gp42 inh inactive, TNF death inh inactive, L929 necroptosis 77.4 and eIF4E-4G inh inactive.
For NC(=O)NOCc1ccc(Cl)cc1Cl the results were EBV gp42 inh inactive, TNF death inh inactive, L929 necroptosis 84, eIF4E-4G inh inactive and zVAD death conf inactive.
For O=C(Nc1nccs1)c1cc2c(s1)-c1ccccc1OC2 the results were EBV gp42 inh inactive, TNF death inh inactive, L929 necroptosis 98, eIF4E-4G inh inactive and zVAD death conf inactive.
For c1ccn(-c2ccc(-c3ccn[nH]3)cc2)c1 the results were EBV gp42 inh inactive, TNF death inh inactive, L929 necroptosis 86, eIF4E-4G inh inactive and zVAD death conf inactive.
Cc1cc(C)nc(N2CCN(C(=O)CCC(=O)Nc3nnc(C(C)C)s3)CC2)n1 was read as EBV gp42 inh inactive, TNF death inh inactive, L929 necroptosis 76, eIF4E-4G inh inactive and zVAD death conf inactive.
For COc1cc(NC(=O)c2ccccc2)c(OC)cc1NC(=O)Cc1cccs1 the results were EBV gp42 inh inactive, TNF death inh inactive, L929 necroptosis inactive and eIF4E-4G inh 39.
`CCOc1ccccc1-n1c(SCC(=O)Nc2ccc(CC)cc2)nc2n[nH]c(C)c2c1=N` gave EBV gp42 inh inactive, TNF death inh inactive, L929 necroptosis 80.2, eIF4E-4G inh inactive and zVAD death conf inactive.
Screening Fc1ccccc1/C=N/Nc1ncnc2nc[nH]c12 returned EBV gp42 inh 59, TNF death inh inactive and eIF4E-4G inh inactive.
For Cc1cccn2cc(CCNC(=O)c3cccs3)nc12 the results were EBV gp42 inh inactive, TNF death inh inactive, L929 necroptosis inactive and eIF4E-4G inh inactive.
`COCCCNC(=O)CC1Oc2ccccc2NC1=O` (stereo unspecified) gave EBV gp42 inh inactive, TNF death inh inactive, L929 necroptosis inactive and eIF4E-4G inh inactive.
`Cc1ccc(-c2nnc(-c3cc(C)on3)o2)cc1` gave EBV gp42 inh inactive, TNF death inh inactive, L929 necroptosis inactive and eIF4E-4G inh inactive.
For CC(=O)OCC(CCn1cnc2cnc(N)nc21)COC(C)=O the results were EBV gp42 inh inactive and eIF4E-4G inh inactive.
O=c1c2ccccc2c(C=Nc2ccccc2O)c(O)n1-c1nccs1 was read as EBV gp42 inh inactive, TNF death inh inactive, L929 necroptosis inactive and eIF4E-4G inh inactive.
Clc1ccc(/C=N/Nc2ncnc3nc[nH]c23)cc1 was read as EBV gp42 inh inactive, TNF death inh inactive, L929 necroptosis 78, eIF4E-4G inh 66 and zVAD death conf inactive.
Cc1cc(C(=O)N/N=C/c2ccc(-c3cccc(Cl)c3)o2)n[nH]1 was read as EBV gp42 inh inactive, TNF death inh inactive, L929 necroptosis 75, eIF4E-4G inh inactive and zVAD death conf inactive.
CCOc1cc(N2CCOCC2)c(OCC)cc1NC(=O)CN1C(=O)NC2(CCc3ccccc32)C1=O (stereo unspecified) was read as EBV gp42 inh inactive, TNF death inh inactive and L929 necroptosis inactive.
Screening Cc1cc(C)n2nc(/C(C#N)=C/c3ccccn3)c(C#N)c2n1 returned EBV gp42 inh inactive, TNF death inh inactive, L929 necroptosis inactive and eIF4E-4G inh inactive.
Screening COC(=O)c1c(-c2ccccc2)c[nH]c1C returned EBV gp42 inh inactive, TNF death inh inactive, L929 necroptosis inactive and eIF4E-4G inh inactive.
For O=C(c1ccco1)n1nc(-c2ccc(Cl)cc2)nc1NCc1ccco1 the results were EBV gp42 inh inactive, TNF death inh inactive, L929 necroptosis inactive and eIF4E-4G inh inactive.
`COc1c(C)cc(C(=O)C2CCCN(Cc3ccc(Oc4ncccn4)cc3)C2)cc1C` (stereo unspecified) gave EBV gp42 inh inactive, TNF death inh inactive, L929 necroptosis inactive and eIF4E-4G inh 70.
For CC(C)(C)C(=O)NC(=S)Nc1ccc(F)cc1 the results were EBV gp42 inh inactive, TNF death inh inactive, L929 necroptosis inactive and eIF4E-4G inh inactive.
Cn1c(=O)c2c(O)c(C=Nc3ccc(F)cc3)c(=O)n(C)c2n(C)c1=O was read as EBV gp42 inh inactive, TNF death inh inactive, L929 necroptosis inactive and eIF4E-4G inh inactive.

Source: PubChem
